ELG1 genotoxic – induces genotoxicity in HEK293T cells with luciferase-tagged ELG1; HEK293T ELG1-luciferase reporter, luminescence, 16 h; Potency, µM (doses to about 46 µM), without a hit: at the highest dose activity change, positive = activation, actives largely listed as activators; hit rate 1.3% among 330,000; AID 504466; note: % of control where 0% means no effect; nearly all actives have a fitted effect of over 60% in size
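16 hr compound incubation (37 °C, 5% CO2) of HEK293T cells carrying luciferase-tagged ELG1; luciferase then measured by ONE-Glo luminescence after 30 min at RT.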
NPC1 prom act – activates the NPC1 promoter; hit rate 2.4% among 320,000; Potency, µM (top dose mostly 9.22 µM), without a hit: at the top dose activation, usual class: activators; Huh7 NPC1 promoter luciferase reporter, 24 h; note: % of control where 0% means no effect; nearly all actives have a fitted effect of over 60% in size
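Huh7 reporter cells (NPC1 promoter driving luciferase) are dosed with compound for 24 h at 37 °C, 5% CO2; luciferase detection reagent is then added and luminescence measured after 10 min at ambient temperature.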
Rab9 prom act – Rab9 promoter activation; Huh7 Rab9 promoter-luciferase reporter, luminescence, 24 h; Potency, µM (highest dose often 9.22 µM), for the others: at the top dose activation, negative = inhibition, actives largely listed as activators; hit rate 2.8% among 320,000; AID 485297; note: % of control where 0% means no effect; nearly all actives have a fitted effect of over 60% in size
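Stable Rab9-luc Huh7, 1500 cells/well, 2 h settle; cmpd in DMSO, 24 h, 37 °C/5% CO2; luciferase reagent 10 min RT; luminescence.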
FLuc counter – inhibits or activates purified firefly luciferase, miR-21 counter-screen | Potency, µM (series often up to 57.5 µM), for the others: at the highest dose activity change, negative = inhibition, hits mostly inhibitors | hit rate 6.9% among 360,000 | purified FLuc, Km substrates, luminescence inhibition | P08659;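 note: plate controls were vehicle for no effect and reference inhibitor for full effect; nearly all actives have a fitted effect of over 55% in size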
Target sequence (P08659 whole entry, looked up): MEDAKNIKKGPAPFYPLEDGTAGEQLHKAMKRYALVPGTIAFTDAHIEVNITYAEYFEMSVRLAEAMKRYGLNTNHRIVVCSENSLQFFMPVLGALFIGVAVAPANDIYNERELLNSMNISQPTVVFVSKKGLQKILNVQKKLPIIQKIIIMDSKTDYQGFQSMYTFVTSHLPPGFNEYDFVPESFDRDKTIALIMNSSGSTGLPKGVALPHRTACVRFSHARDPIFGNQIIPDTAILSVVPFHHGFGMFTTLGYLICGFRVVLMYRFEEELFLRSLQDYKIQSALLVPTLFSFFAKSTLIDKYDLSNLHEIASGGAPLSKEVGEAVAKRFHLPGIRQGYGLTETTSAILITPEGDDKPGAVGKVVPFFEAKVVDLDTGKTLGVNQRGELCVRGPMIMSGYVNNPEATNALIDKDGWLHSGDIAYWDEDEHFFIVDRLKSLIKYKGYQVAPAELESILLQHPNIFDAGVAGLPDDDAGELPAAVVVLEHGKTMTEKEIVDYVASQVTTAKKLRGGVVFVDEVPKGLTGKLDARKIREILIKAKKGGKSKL
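Purified P. pyralis luciferase (10nM final) with 10uM D-luciferin and 10uM ATP (Km levels) in 50mM Tris acetate pH 7.5, 10mM Mg acetate, 0.01% Tween-20, 0.05% BSA; qHTS 6-point titration, ~60 µM downward; luminescence read.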
SMN2 splice enh – SMN2 splice variant enhancement. Potency, µM (titrated, usually from 46.1 µM), for inactives: at the highest dose activity change, positive = activation, most hits filed as activators. AID 1458. HEK293 SMN2-luciferase splicing reporter, luminescence, 30-36 h. hit rate 2.8% among 210,000; note: % of control where 0% means no effect; nearly all actives have a fitted effect of over 55% in size
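HEK293 cells carry an SMN2 minigene-luciferase reporter in which exon 7 inclusion puts luciferase in frame. Cells were seeded at 2000 cells/well, attached for 10-12 hours, then exposed to compounds for 30-36 hours at 37C before ONE-Glo luminescence.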
* hit, by the source's call; ? = inconclusive; nt = no result shown; [ ] = another dose, or the depositor's remark. Only some compounds are listed: those with a hit (about 7.5% of all), similar ones and a draw of the others. Calls come from the whole dose curve; as a rule, active = well fitted curve in the direction sought with a large enough effect; inconclusive = small, poorly fitted or top-dose-only effect, or another doubt; inactive = no such curve, though single readings can be large; an effect the other way counts as inactive or inconclusive. Potency is the fitted concentration of half-maximal effect.

SMILES	ELG1 genotoxic	NPC1 prom act	Rab9 prom act	FLuc counter	SMN2 splice enh
COc1cccc(CNC(=O)C2CCN(c3nnc(-n4c(C)ccc4C)s3)CC2)c1	nt	nt	nt	4.2%	19.4%
CS(=O)(=O)N(Cc1ccc(Cl)cc1)c1ccc(C(=O)NCCC2=CCCCC2)cc1	0.5%	0.9%	-2.4%	2.0%	0.0%
O=C(N/N=C/c1ccco1)c1cccc(N2CCCC2=O)c1	17.7%	11.6%	22.5%	19µM*	?
COc1ccccc1C(=O)OCC(=O)N1CCC(Cc2ccccc2)CC1	6.1%	0.2%	-1.6%	16.9µM*	nt
O=C(O)c1ccc2c(c1)OCCCO2	0.0%	-0.4%	-0.5%	-0.9%	nt
CCC1C(=O)NCCN1C(=O)c1ccc(OC)c(OC2CCN(C(C)=O)CC2)c1 (stereo not given)	7.6%	2.1%	10.2%	0.3%	nt
CN1C=C/C(=C\c2cc[n+](C)c3ccccc23)c2ccccc21	11.8%	-39.3%	-31.8%	16.9µM*	-82.4%
C/C(=N\NC(=O)c1nnn(-c2nonc2N)c1C(C)C)c1cc(C)sc1C	-2.2%	-1.0%	-5.4%	16.9µM*	nt
Cc1c(C)c(C)c(C(=O)C2CCN(c3ccc([N+](=O)[O-])cn3)CC2)c(C)c1C	2.6%	-6.2%	-3.0%	0.8%	nt
C=CCN=c1scc(-c2ccc3c(c2)NC(=O)CO3)n1/N=C(\C)c1ccccn1	-6.5%	-32.9%	-39.0%	5.5%	-65.0%
O=C(O)c1cccc2c1C(=O)c1ccc(-c3ccc(F)cc3F)cc1S2(=O)=O	2.4%	-0.2%	-3.6%	?	nt
COC(=O)c1c(Oc2ccc(OC)cc2)nnc(-c2ccccc2)c1-c1ccccc1	nt	nt	nt	-17.6%	12.9%
CCOC(=O)Cc1nnc(NC(=O)c2ccccc2OCC)s1	-0.6%	-3.9%	-4.8%	-2.2%	-4.9%
COc1cccc2sc3ccc(C#CC4(N)CCCCC4)cc3c(=O)c12	10.5%	24.3%	20.8%	19µM*	nt
CN(C)Cc1cc(C(C)(C)C)ccc1-c1ccc(C(C)(C)C)cc1CN(C)C	nt	nt	nt	nt	-3.6%[9.22 µM]
CCOc1[nH]c(/N=C/c2ccco2)c(C#N)c1C#N	0.8%	2.1%	-1.1%	?	-16.5%
COc1cc(SC)ccc1C(=O)Nc1ccc(S(=O)(=O)Nc2nccc(C)n2)cc1	nt	nt	nt	-3.7%	nt
O=C(CSc1nnc(-c2ccc(O)cc2)o1)Nc1ccccc1	8.2µM*	2.51µM*	2.82µM*	?	nt
CCn1c(CNC(=O)c2ccccc2F)nnc1SCC(=O)NC1CCCCC1C (stereo not given)	-1.2%	-0.9%	-3.2%	1.1%	-4.4%
O=C(Nc1ccc(NC(=O)C2CC2)nc1)c1ccccn1	?	0.562µM*	1.26µM*	6.75µM*	nt
Clc1ccc2nc(-c3ccc(Cl)nc3)[nH]c2c1	?	2.24µM*	17.1%[1.84 µM]	12µM*	nt
COc1ccccc1/C=C/CN1CCNC(=O)C1CC(=O)NCCc1cnccn1 (stereo not given)	4.8%	-4.9%	4.4%	3.7%	nt
Cc1[nH]nc(N=CC2=C(O)CC(C)(C)CC2=O)c1-c1ccccc1	17.8%	-4.0%	0.2%	13.5µM*	-11.2%
O=C(Nc1ccccc1C(=O)N/N=C/c1ccco1)c1ccc(F)cc1	-1.3%	-2.1%	-4.0%	8.49µM*	13.9%
CC(=O)Nc1ccc(S(=O)(=O)NC2C3(C)CCC(C3)C2(C)C)cc1 (stereo not given)	-3.2%	-6.3%	0.6%	-2.5%	nt
SMILES	ELG1 genotoxic	NPC1 prom act	Rab9 prom act	FLuc counter	SMN2 splice enh
O=C(N/N=C/c1cccc2ccccc12)c1cccnc1	6.1%	2.1%	1.4%	15.1µM*	nt
O=[N+]([O-])c1ccc(N/N=C/c2cccnc2)cc1	-6.8%	5.9%	-13.2%	?	nt
Cn1cccc1C(=O)NNC(=O)COc1ccccc1Cl	13.4%	17.2%	25.4%	15.1µM*	nt
CCCN(C(=O)CCc1nc(-c2ccccc2F)no1)c1ccc(CC)cc1	nt	nt	nt	-0.9%	-16.9%
C/C(CC1CC(COCCC(C)C)OC1=O)=N\NC(N)=S (stereo not given)	-1.1%	2.0%	-4.2%	1.5%	11.2%
CCN(CC)CCN(Cc1cc2cc3c(cc2[nH]c1=O)OCO3)C(=S)NCCOC	-0.2%	3.4%	-3.8%	1.2%	nt
CSc1ncnc2c1cnn2-c1ccc(C)cc1C	12.0%	22.0%	?	?	-21.6%
CC1=NOC(=O)/C1=C/c1ccc(-c2ccc(Cl)cc2)o1	-13.4%	-2.6%	-3.8%	8.49µM*	-15.6%
COc1cc(NC(=O)c2ccc3c(c2)OCO3)ccc1NC(=O)C(C)C	9.3%	18.3%	4.2%	15.1µM*	-18.6%
C=C[C@@H](C1=CC(=O)C(OC)=C(OC)C1=O)c1ccccc1	nt	nt	nt	nt	-0.4%
Cc1cnc(N)c2c(=O)oc3ccccc3c12	?	5.4%	-1.2%	-9.5%	28.2%
COCCN(CCOC)C(=O)COC(=O)c1cc([N+](=O)[O-])ccc1Cl	0.0%	-0.1%	-1.6%	-0.6%	nt
Cc1ccccc1NC(=O)c1sc(Cl)nc1C	0.0%	-0.1%	-17.6%	4.4%	13.5%
Oc1c(Cl)cc(CN(Cc2cc(Cl)c(O)c(Cl)c2)C2CCCCC2)cc1Cl	nt	nt	nt	nt	-9.0%[9.22 µM]
N#C/C(=C\c1ccccc1O)C(=O)Nc1cccnc1	?	2.82µM*	1.58µM*	3.01µM*	nt
O=C(Nc1ccc(OC(=O)c2ccco2)cc1)c1ccco1	6.7%	8.6%	4.0%	4.78µM*	16.9%
CN1CCCN(C(=O)c2ccc(Br)s2)CC1	2.4%	-1.0%	3.4%	2.0%	nt
O=c1ccc2cc3ccoc3cc2o1	5.8%	-0.1%	2.6%	-0.6%	nt
O=C(CSc1nncc2ccccc12)Nc1ccccc1	0.5%	-0.8%	-0.4%	16.9µM*	nt
O=C(c1ccco1)N1C(=O)c2cccc3cccc1c23	-0.1%	-3.5%	-1.2%	-1.1%	10µM*
Cc1ccn2c(NCc3ccccc3)c(-c3cccs3)nc2c1	8.7%	?	3.16µM*	15.1µM*	?
CC(=O)Nc1cccc(NC(=O)COc2ccc3c(c2)CCC3)c1	-0.3%	12.5%	16.9%	8.49µM*	nt
CC(C)COc1ccc(C(=O)N2CCCCC2CCN2CCCCC2)cc1 (stereo not given)	nt	nt	nt	-0.6%	-11.2%
O=C(OCc1nc2ccc(Cl)cc2n1CCO)c1ccccc1	1.7%	1.5%	3.3%	0.9%	2.3%
Cc1ccc(-c2cc(C(=O)Nc3ccc(S(=O)(=O)Nc4ncccn4)cc3)[nH]n2)c(O)c1C	2.9%	-1.8%	2.4%	4.78µM*	nt
CC(C)n1c(-c2ccc(N(C)C)cc2)nc2ccccc21	18.2%	1.1%	?	7.57µM*	10.0%
CC(C)n1nnnc1SCC(=O)c1ccc2c(c1)OCCO2	10.5%	3.55µM*	3.55µM*	4.78µM*	-9.0%
Cc1csc(NC(=O)c2ccc(S(C)(=O)=O)cc2)n1	-20.1%	?	?	?	-16.3%
